Inconclusive results are not listed. A call without a number means that no potency is given here. The source made the active and inactive calls. Calls come from the whole dose curve.

For the assay, the target named is Acetylcholinesterase (Homo sapiens) (UniProt P22303). Description: Acetylcholinesterase (AChE) small molecule antagonists: colormetric cell-based qHTS assay (AID 1347395). Note: nearly all actives have a fitted effect of over 30% in size. The settings on record: SH-SY5Y cells AChE activity, colorimetric (Ellman); series mostly up to 115 µM. Put shortly: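 Colorimetric readout: DTNB quantifies thiocholine from acetylthiocholine hydrolysed by endogenous AChE of SH-SY5Y cells (2,000/well, plated overnight). Compound pretreatment 30 min, substrate incubation 90 min, both 37 C.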
Acetylcholinesterase (Homo sapiens), sequence (P22303 whole entry, looked up): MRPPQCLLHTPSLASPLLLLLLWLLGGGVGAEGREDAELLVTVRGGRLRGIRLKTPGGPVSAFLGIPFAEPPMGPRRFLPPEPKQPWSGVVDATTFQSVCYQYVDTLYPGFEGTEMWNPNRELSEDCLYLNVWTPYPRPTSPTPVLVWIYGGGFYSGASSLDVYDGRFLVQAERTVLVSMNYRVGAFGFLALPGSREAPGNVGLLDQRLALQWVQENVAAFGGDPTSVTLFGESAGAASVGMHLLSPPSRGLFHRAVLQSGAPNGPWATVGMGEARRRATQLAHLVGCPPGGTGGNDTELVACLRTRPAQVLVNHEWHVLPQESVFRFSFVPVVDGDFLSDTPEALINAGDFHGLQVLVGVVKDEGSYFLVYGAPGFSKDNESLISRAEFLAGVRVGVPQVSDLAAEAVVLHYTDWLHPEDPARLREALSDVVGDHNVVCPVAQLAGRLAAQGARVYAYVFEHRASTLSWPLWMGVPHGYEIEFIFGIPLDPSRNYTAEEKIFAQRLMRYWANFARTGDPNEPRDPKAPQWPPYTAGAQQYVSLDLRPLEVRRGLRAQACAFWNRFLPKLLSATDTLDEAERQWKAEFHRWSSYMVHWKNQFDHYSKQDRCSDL
With `OCCC(F)(F)C(F)(F)C(F)(F)C(F)(F)C(F)(F)C(F)(F)C(F)(F)C(F)(F)F`, the Potency entry was “inactive”. With `CC(C)(C)C(=O)O`, the Potency result is “inactive”. For `O=c1c2ccccc2nnn1CCl` the value was “inactive”. For the compound `CCCCCCCCCOC(=O)c1ccccc1C(=O)OCCCCCCCCC`, the Potency entry is “inactive”. As for `CC1(C)OC(=O)Nc2ccc(Br)cc21`, the entry is “inactive”; as for `CC(C)CCC(=O)CCC(C)C`, “inactive”; as for `Nc1cccc2c(N)cccc12`, “inactive”. For `CN(C1CCCCC1)S(=O)(=O)c1ccccc1N` the value was “inactive”; for `CCCCc1ccc2c(n1)[C@@H](c1ccc(OC)cc1C[C@H](C)C(=O)O)[C@H](C(=O)O)[C@H]2c1ccc2c(c1)OCO2`, “inactive”; for `COc1ccc2[nH]c(S(=O)Cc3ncc(C)c(OC)c3C)nc2n1` (stereo not given), “inactive”. As for `C=CCn1cc[n+](C)c1`, the entry is “inactive”; as for `COCCOC(=O)C1=C(C)NC(C)=C(C(=O)OC/C=C/c2ccccc2)C1c1cccc([N+](=O)[O-])c1` (stereo not given), “inactive”; as for `CC(=O)c1ccc[nH]1`, “inactive”. Turning to `C=Cc1ccc(S(=O)(=O)O)cc1`, the Potency result is “inactive”. As for `CCOCCOC(=O)/C=C/c1ccc(OC)cc1`, the entry is “inactive”; as for `CCC=CC#N`, “inactive”.

As to `Nc1nc(CC(=O)O)cs1`, the Potency result is “inactive”. For `Nc1ccc(F)cc1` the value was “inactive”; for `CC(=O)CCC1=C(C)CCCC1(C)C`, “inactive”. For `C1C2OC2C2C1C1CC2C2OC12` (stereo not given) the value was “inactive”. As for `Brc1cc(-c2ccc(Br)c(Br)c2Br)cc(Br)c1Br`, the entry is “inactive”. As for `COc1cccc(Br)c1`, the Potency result was “inactive”.

As to `CCC(=O)OCCOc1ccccc1`, the Potency entry is “inactive”. Turning to `Nc1nc(=O)n([C@@H]2O[C@H](CO)[C@@H](O)[C@@H]2F)cc1I`, the Potency entry is “inactive”. For the compound `CC(=O)NC1(c2cccc(F)c2)CCN(CC[C@@]2(c3ccc(Cl)c(Cl)c3)CN(c3ccccc3)C(=O)CO2)CC1`, the Potency entry is “inactive”. For `C/C=C(\C)C#N` the value was “inactive”; for `CCOC(=O)CC(C)C`, “inactive”; for `Nc1ncnc2c1ncn2[C@H]1CC[C@@H](CO)O1`, “inactive”. In the case of `CCC(C)c1ccccc1` (stereo not given), the Potency result is “inactive”. For `CCN(CC)c1ccc(C=O)cc1` the value was “inactive”; for `CC1=CC[C@@]23C[C@@H]1C(C)(C)[C@@H]2CC[C@H]3C`, “inactive”. For `C=C(C)c1ccccc1` the value was “inactive”; for `CC(=O)NC(Cc1ccccc1)C(=O)O` (stereo not given), “inactive”. For `O=C1CCCc2c1cc1ccc3cccc4ccc2c1c34` the value was “inactive”. Regarding `CC(C(=O)O)c1ccc2c(c1)[nH]c1ccc(Cl)cc12` (stereo not given), the Potency result is “inactive”. For `O=C(O)CCCc1ccccc1` the value was “inactive”. For `CC(C)COC(=O)c1ccc(O)cc1` the value was “inactive”; for `CCN(CC)C(=O)/C(C#N)=C/c1cc(O)c(O)c([N+](=O)[O-])c1`, “inactive”; for `C1=COCCC1`, “inactive”.

As to `CCOC(=O)c1ccccc1OC`, the Potency entry was “inactive”.

For the origin of these results see PubChem BioAssay (Tox21).
